ADAM17 inh = inhibits human ADAM17; recombinant ADAM17, EDANS/DABCYL FRET peptide cleavage; inhibition, % at 6.95 µM; AID 720648; 370,000 compounds, 0.83% hits;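 active = inhibition above the mean of compounds lying between control limits plus 3 SD, set per campaign, cut at about 8.5% in these data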;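 also: 0% = DMSO-only wells as the low control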
ADAM10 inh = inhibits human ADAM10 | O14672 | recombinant ADAM10, EDANS/DABCYL FRET peptide cleavage, 3 h | inhibition, % at 7 µM | 370,000 compounds, 0.62% hits;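 active = inhibition above a per-campaign cutoff equal to the mean of compounds falling between control-based bounds plus 3 SD, cut at about 20% in these data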;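 also: 0% = DMSO wells while the 100% control is not disclosed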
GRIN3A LBD mod = modulates the human NR3A ligand-binding domain; NR3A LBD differential scanning fluorimetry, Tm shift; 0% = protein alone, 100% = glycine-bound protein; Tm shift relative to glycine control, % at 25 µM; 340,000 compounds, 2.5% hits;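 active = melting temperature shift of at least 10% of the positive control shift, at one fixed dose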
rCAG RNA binder = molecules binding r(CAG) RNA repeats | inhibition, % at 3 µM | 370,000 compounds, 1.3% hits | r(CAG) RNA repeat, TO-PRO-1 dye displacement fluorescence | AID 651821;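 active = inhibition above the plate cutoff, the mean of all test compounds on that plate plus 3 SD, cut at about 35% in these data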;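 also: 0% = DMSO alone and 100% = 100 µM mitoxantrone as full dye displacement; higher means more dye released from RNA so lower well fluorescence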
KLK7 zymogen act = activates the human kallikrein-7 zymogen | P49862 | purified proKLK7, EDANS-DABCYL substrate fluorescence; 100% is mature enzyme control, 0% vehicle | activation, % at 7 µM | 370,000 compounds, 0.9% hits;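 active = activation above the mean of all tested compounds plus 3 SD, computed per campaign excluding outliers beyond control limits, cut at about 13% in these data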
Target sequence (P49862 whole entry, looked up): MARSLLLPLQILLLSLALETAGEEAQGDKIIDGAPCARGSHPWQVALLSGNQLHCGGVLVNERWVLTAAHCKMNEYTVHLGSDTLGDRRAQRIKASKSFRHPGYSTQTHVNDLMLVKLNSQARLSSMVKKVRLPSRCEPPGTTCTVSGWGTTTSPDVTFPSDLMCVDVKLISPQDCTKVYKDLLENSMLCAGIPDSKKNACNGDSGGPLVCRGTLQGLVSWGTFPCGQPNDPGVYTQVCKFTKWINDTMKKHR
AHR act = activates the human aryl hydrocarbon receptor; P35869; AHR-responsive luciferase reporter cells, luminescence; activation, % at 5 µM; 320,000 compounds, 2.5% hits; in the data active = activation above about 47%;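 also: 0% = vehicle wells and 100% = reference agonist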
* = called active by the depositor; i = inactive; nt = no result given. Hits are enriched below; roughly 7% of the tested compounds scored in any of these assays.

SMILES	ADAM17 inh	ADAM10 inh	GRIN3A LBD mod	rCAG RNA binder	KLK7 zymogen act	AHR act
COc1ccc(N(CCCN2C(=O)c3cccc4cccc(c34)C2=O)C(=O)c2ccncc2)cc1	-3	-11	0	-8	1	76*
Cc1nn(C)c(C)c1S(=O)(=O)N1CCCC(C(=O)NCC2COc3ccccc3O2)C1 (stereo not drawn)	3	-8	-1	-3	0	-1
O=C(Cc1ccccn1)c1ccc(Cl)cc1	0	1	1	1	0	2
Cc1[nH]nc2c1C(c1ccc(Br)cc1)N(Cc1ccccc1)C2=O (stereo not drawn)	2	7	nt	3	0	nt
COc1cccc(CN(C)C(c2ccccc2)c2ccccc2)c1OC	2	4	-2	3	1	2
N/C(=N\OC(=O)c1ccc(Cl)cc1)c1ccc(Cl)cc1	-3	-3	2	-1	0	24
COc1ccc2oc(C(=O)Nc3ccc(C)cn3)c(C)c2c1	-15	-8	-2	4	-1	75*
CC(c1ccco1)N(C(=O)Nc1ccc(Cl)cc1)c1ccccn1 (stereo not drawn)	-6	-9	10*	0	0	-1
CNc1cc(CSc2ccc(Cl)cc2)nc(C)n1	2	9	-1	-1	0	68*
COC(=O)[C@]12CCCCC=C1N(Cc1ccc(OC)cc1)C(=O)[C@@H]2CC(=O)NCc1ccc(OC)c(OC)c1	7	6	nt	1	0	nt
Cc1ccc(S(=O)(=O)N2CCCC2C(=O)N2CCN(c3ccccc3)CC2)cc1C (stereo not drawn)	1	1	nt	-1	0	nt
COc1cc(OC)cc(-c2c(Sc3ccccc3)c3cc(-c4ccc(SC)cc4)ccc3n2C)c1	-1	-2	nt	2	0	nt
C#CCSc1nnc(-c2c[nH]c3ccccc23)n1C	2	-5	-2	3	1	49*
COc1ccc(CNC(=O)Cc2nn(C)c(=O)c3ccccc23)cc1	0	-5	11*	0	0	8
Cc1noc(C)c1S(=O)(=O)Nc1ccc2c(c1)CC(=O)N([C@H](C)CO)C[C@H](C)[C@H](CN(C)S(=O)(=O)c1ccc(F)cc1)O2	-5	-6	0	12	0	-1
CCCCCOc1ccc(/C=N/NC(=O)CSc2nnc(-c3ccc(OC)cc3)n2-c2ccc(C)cc2)cc1	0	4	nt	8	0	nt
COc1ccc(OC)c(C(=O)Nc2ccc3[nH]ccc3c2)c1	0	0	-7	5	0	50*
Cc1ccc(C(=O)C(c2ccccc2)N2Cc3ccccc3C2=N)cc1 (stereo not drawn)	nt	nt	-20	nt	nt	65*
CCn1c(O)c(/C=C2\C=Nc3ccccc32)sc1=O	2	7	-13	8	0	76*
Cc1cc(C)cc(N(CC(=O)NC2CCC(C)CC2)S(=O)(=O)c2cccs2)c1 (stereo not drawn)	3	-1	nt	3	1	nt
O=c1cc(O)c2sc(Nc3ccc(F)c(Cl)c3)nc2[nH]1	-7	-9	6	35*	-1	0
COc1cccc(C(=O)NN2CC(O)=C(c3nc(C)cs3)C2=N)c1	-13	-28	0	6	0	53*
COc1ccc2c3n([n+]([O-])c2c1)CCN=C3c1cc(Cl)c(N)c(Cl)c1	-2	-2	-2	4	1	69*
CN1/C(=C\C(=O)COc2ccc3c(c2)OCO3)C(C)(C)c2ccccc21	-9	-40	3	1	-3	56*
COc1cccc(C=C2Cc3ccccc3C2=O)c1	-4	-13	nt	3	-1	nt
SMILES	ADAM17 inh	ADAM10 inh	GRIN3A LBD mod	rCAG RNA binder	KLK7 zymogen act	AHR act
O=C(N/N=C/c1ccc(Br)cc1)c1ccc(Br)o1	5	8	19*	6	0	24
CCCNC(=O)N1CCN(S(=O)(=O)c2ccc3c(c2)OCCO3)CC1	-3	-3	-3	2	0	-2
Cn1c(SCC(=O)N2CCN(c3ccccc3)CC2)nnc1-c1ccncc1	3	9	11*	-4	1	5
CCCCCCc1cc2cc(S(=O)(=O)c3ccc(C)cc3)c(=O)oc2cc1O	-110	-368	27*	27	-9	-1
CC(=O)OCCCN1CCC2(CCCCC2)C1=O	-1	0	nt	2	0	nt
COc1cc2c(cc1NC(=O)CSc1nccn1C)oc1ccccc12	3	-1	-5	3	0	78*
Cc1cccc(N2Cc3ccc(Br)cc3C2)c1	-1	-2	2	14	0	48*
Cc1ccc(C(=O)CCC(=O)NCc2ccccc2)cc1	3	6	51*	-2	1	1
Oc1c(C(Nc2cccc(C(F)(F)F)c2)c2ccncc2)ccc2cccnc12 (stereo not drawn)	45*	12	-8	6	1	3
COc1ccc([C@H]2OC(=O)C[C@H]2C(=O)N2CCCCC2)cc1OC	-1	0	nt	-1	0	nt
CCCn1c(SCC(=O)Nc2ccc(S(=O)(=O)N3CCOCC3)cc2)n[nH]c1=O	-7	-13	nt	0	0	nt
COc1cccc(-c2sc3ccc(OC)cc3c2C#CCCO)c1	-14	-47	10	12	-3	69*
N#Cc1cnc2ncnn2c1-c1ccccc1	1	-4	-2	4	0	-3
O=C1O/C(=C/c2ccccc2)c2ccccc21	-37	-127	-28	4	-11	0
CCCCn1c(O)c(N=Nc2ccccn2)c2ccccc21	4	-12	3	1	0	39
S=c1[nH]nc(-c2cc(-c3ccccc3)n[nH]2)n1/N=C/C(Br)=C/c1ccccc1	-4	-9	17*	33	-1	8
O=C1[C@@H](CCc2ccccc2)[C@@H]2c3ccccc3C=NN2[C@@H]2c3ccccc3C=NN12	-1	1	nt	1	0	nt
Cc1cc(S(=O)(=O)NCc2ccccc2)ccc1OCC(=O)NCc1ccncc1	1	1	13*	-2	0	11
Cc1ccc(CN2CC=CCS2(=O)=O)cc1	7	-16	nt	2	0	nt
COc1ccc(OC)c(/C=N/NC(=O)Cc2nc3ccccc3[nH]2)c1	-230	i	-6	12	-10	57*
C[C@@H]1ON(C)[C@H]2C[C@H]3c4cc(Br)ccc4CCN3C[C@@H]12	-13	-29	nt	-2	0	nt
COC(=O)[C@@]12CCCCC3=C1N(CCC3)C(=O)[C@H]2CC(=O)NCCC(C)C	-1	-1	nt	1	0	nt
Cc1ccc(-c2[nH]ncc2/C=N/n2c(COc3ccccc3C)nc3ccccc3c2=O)cc1	-2	0	-9	10	0	25

Source: PubChem BioAssay (several laboratories)
